# Test results as given in PubChem BioAssay (EPA / NIEHS).
# Results filed as inconclusive are left out. Active and inactive are the calls of the source. Rule for the calls: active = hit-call score of the fitted dose curve at least 0.9, where 1 is the maximum; inconclusive = response in the unintended direction; inactive = score below 0.9.
# Target: Beta-2 adrenergic receptor (Homo sapiens) (UniProt P07550)
# Assay: NVS_GPCR_hAdrb2: NovaScreen (NVS) G Protein-Coupled Receptor Assay for human Adrenergic, Beta 2 Receptor (Adrb2) (AID 2283261)
# In short: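 Filter-based radioligand binding using receptor prepared from CHO cells, 1 h incubation, scintillation counting. Primary screen in duplicate at 25 uM, actives retested in concentration series; loss of binding relative to DMSO.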
# Sequence of Beta-2 adrenergic receptor (Homo sapiens) (P07550 whole entry, looked up): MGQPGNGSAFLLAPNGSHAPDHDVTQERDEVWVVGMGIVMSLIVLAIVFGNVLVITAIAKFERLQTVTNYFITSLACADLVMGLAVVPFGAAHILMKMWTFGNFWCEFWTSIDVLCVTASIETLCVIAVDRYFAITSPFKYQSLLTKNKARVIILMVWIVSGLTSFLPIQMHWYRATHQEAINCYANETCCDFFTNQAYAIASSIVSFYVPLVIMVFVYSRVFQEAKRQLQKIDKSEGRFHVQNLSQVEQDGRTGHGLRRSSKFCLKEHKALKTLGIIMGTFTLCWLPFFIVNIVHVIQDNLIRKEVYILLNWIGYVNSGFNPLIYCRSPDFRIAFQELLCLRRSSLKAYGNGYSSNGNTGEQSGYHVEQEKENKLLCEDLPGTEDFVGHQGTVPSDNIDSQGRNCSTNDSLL
Structure (SMILES),AC50,outcome
CN(C)c1ccc(C(=C2C=CC(=[N+](C)C)C=C2)c2ccc(N(C)C)cc2)cc1,14.4 µM (active),–
Cc1cc(F)ccc1-c1cc(N2CC[C@@H](O)[C@H]2CO)ncc1N(C)C(=O)C(C)(C)c1cc(C(F)(F)F)cc(C(F)(F)F)c1,–,inactive
CN(C)C(=O)C1(N2CCCCC2)CCN(CC[C@@]2(c3ccc(Cl)c(Cl)c3)CN(C(=O)c3ccccc3)CCO2)CC1,25.9 µM (active),–
NCc1cccc(C2CCN(C(=O)c3ccc(C#Cc4ccccc4F)o3)CC2)c1,12.6 µM (active),–
CCN(CC)C(=O)c1cc(S(=O)(=O)Cc2ccccc2)c(N2CCC(c3ccccc3)CC2)cc1N(CC)CCN(C)C,16.5 µM (active),–
CCOC(=O)O[C@H](C)OC(=O)c1ccc2c(c1)cc(C(=O)NC1CCN(C(C)C)CC1)n2Cc1cc(-c2ccc(Cl)s2)on1,12.9 µM (active),–
CC/C(=C(/CC)c1ccc(O)cc1)c1ccc(O)cc1,40.3 µM (active),–

# Target: Type-1 angiotensin II receptor (Homo sapiens) (UniProt P30556)
# Sequence (P30556 whole entry, looked up): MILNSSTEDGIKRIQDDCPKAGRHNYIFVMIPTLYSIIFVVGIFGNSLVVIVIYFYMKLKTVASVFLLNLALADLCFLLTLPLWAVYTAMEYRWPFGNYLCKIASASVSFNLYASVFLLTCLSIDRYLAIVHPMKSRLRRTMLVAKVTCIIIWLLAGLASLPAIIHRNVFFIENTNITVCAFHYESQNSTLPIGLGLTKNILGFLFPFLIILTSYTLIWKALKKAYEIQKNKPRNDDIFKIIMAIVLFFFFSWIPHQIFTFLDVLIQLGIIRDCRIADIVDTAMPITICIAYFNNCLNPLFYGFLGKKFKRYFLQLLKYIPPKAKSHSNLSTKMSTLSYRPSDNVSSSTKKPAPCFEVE
# Assay: NVS_GPCR_hAT1: NovaScreen (NVS) G Protein-Coupled Receptor Assay for human Angiotensin II receptor type 1 (AT1) (AID 2283263)
# In short: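 Membranes from KAN-TS cells; radioligand competitive displacement, 3 h, filtration and scintillation counting. Single-point duplicate screen at 25 uM, then concentration-response up to 50 uM for hits; loss of signal fitted versus DMSO.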
Structure (SMILES),AC50,outcome
CCN(Cc1cccnc1)C(=O)c1cccc(Cl)c1[C@]1(C)C(=O)N(Cc2ccc(OC)cc2OC)c2ccc(Cl)cc21,3.69 µM (active),–
CN(C)C(=O)C1(N2CCCCC2)CCN(CC[C@@]2(c3ccc(Cl)c(Cl)c3)CN(C(=O)c3ccccc3)CCO2)CC1,15.7 µM (active),–
O=C1c2ccccc2C(=O)N1CCc1noc(-c2ccc(CN3CCCCCC3)s2)n1,14.8 µM (active),–
CN(C[C@@H](CC[N+]12CCC(C3CCCCC3)(CC1)CC2)c1ccc(Cl)c(Cl)c1)C(=O)c1cc(C(F)(F)F)cc(C(F)(F)F)c1,33.1 µM (active),–
CC(C)(C)c1csc(-c2cc3cc(OCc4ccccc4CC(=O)O)ccc3o2)n1,–,inactive
CO[C@H]1/C=C/O[C@@]2(C)Oc3c(C)c(O)c4c(O)c(c(/C=N/N5CCN(C)CC5)c(O)c4c3C2=O)NC(=O)/C(C)=C\C=C\[C@H](C)[C@H](O)[C@@H](C)[C@@H](O)[C@@H](C)[C@H](OC(C)=O)[C@@H]1C,–,inactive
O=C1CCC(C2CCCCC2)CC1,–,inactive
O=c1[nH]sc2ccccc12,25 µM (active),–
